Of roughly 8,800 targets only a part is listed; those with a hit were picked by preference. About 0.5% of all pairs of compound and target were hits.
Compound: Cc1nc(Nc2ncc(C(=O)Nc3c(C)cccc3Cl)s2)cc(N2CCN(CCO)CC2)n1 [dasatinib]
Assay: log2 fold change, soluble protein after heating vs DMSO (PISA); higher = thermal stabilisation; K562 lysate, 10 uM; active = over 0.2 and 3.5 SD of the protein, either way, in both replicates (recomputed)
How it was run: (§1)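 The values are log-two fold changes in thermal stability compared with solvent controls and come from duplicates. They were obtained by TMTpro 16plex LC-MS/MS, with channel sums equalised, on the supernatant after 21,000xg for 90 min. That supernatant came from crude K562 extract at 1 mg/mL protein treated with 10 μM compound for 30 min, heated for 3 min across 48°C-58°C, pooled and brought to 0.5% NP-40 at 4°C.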

Chain of UniProt O15379 (O15379 whole entry, looked up): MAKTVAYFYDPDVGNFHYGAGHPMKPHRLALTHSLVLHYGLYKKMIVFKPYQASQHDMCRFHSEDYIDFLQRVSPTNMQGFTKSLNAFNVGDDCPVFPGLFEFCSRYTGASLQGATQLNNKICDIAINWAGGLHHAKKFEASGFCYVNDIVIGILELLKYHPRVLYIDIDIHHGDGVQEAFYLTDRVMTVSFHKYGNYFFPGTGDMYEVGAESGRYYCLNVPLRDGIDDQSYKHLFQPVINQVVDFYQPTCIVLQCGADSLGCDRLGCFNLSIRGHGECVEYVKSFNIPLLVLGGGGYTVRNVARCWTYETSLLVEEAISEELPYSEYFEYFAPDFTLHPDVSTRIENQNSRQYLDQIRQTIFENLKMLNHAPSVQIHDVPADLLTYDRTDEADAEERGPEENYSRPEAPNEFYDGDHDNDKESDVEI
Chain of UniProt Q14687 (Q14687 whole entry, looked up): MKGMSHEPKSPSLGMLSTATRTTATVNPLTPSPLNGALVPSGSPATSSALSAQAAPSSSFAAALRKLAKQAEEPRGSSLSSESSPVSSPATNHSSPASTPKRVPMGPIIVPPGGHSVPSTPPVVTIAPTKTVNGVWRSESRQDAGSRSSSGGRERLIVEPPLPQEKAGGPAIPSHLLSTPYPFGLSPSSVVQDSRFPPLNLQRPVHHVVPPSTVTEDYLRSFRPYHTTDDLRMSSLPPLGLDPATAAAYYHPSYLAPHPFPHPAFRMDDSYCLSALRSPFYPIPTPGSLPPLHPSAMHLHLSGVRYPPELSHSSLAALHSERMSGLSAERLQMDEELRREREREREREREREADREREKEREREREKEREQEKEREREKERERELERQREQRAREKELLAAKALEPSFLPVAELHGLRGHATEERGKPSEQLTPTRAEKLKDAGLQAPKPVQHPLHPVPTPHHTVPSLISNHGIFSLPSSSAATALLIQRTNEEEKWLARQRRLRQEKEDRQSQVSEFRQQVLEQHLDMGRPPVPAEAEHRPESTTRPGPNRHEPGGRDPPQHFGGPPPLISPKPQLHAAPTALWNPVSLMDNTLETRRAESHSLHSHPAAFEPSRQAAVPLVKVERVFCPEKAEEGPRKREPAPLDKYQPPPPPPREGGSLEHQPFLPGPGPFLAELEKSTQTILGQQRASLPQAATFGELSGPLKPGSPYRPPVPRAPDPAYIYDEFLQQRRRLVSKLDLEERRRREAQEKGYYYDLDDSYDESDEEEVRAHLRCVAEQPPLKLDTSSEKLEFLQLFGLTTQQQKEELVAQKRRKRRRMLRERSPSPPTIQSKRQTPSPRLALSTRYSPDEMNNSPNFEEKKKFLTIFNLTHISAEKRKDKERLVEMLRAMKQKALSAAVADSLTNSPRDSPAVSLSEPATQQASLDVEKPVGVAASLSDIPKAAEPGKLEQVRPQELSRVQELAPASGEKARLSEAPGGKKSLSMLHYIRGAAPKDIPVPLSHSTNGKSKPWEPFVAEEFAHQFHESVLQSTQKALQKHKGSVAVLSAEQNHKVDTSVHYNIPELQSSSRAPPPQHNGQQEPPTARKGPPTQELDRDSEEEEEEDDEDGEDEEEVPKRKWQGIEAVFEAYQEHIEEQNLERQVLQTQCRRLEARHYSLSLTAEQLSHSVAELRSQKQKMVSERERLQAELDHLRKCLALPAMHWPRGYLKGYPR
Chain of UniProt Q9BUJ2 (Q9BUJ2 whole entry, looked up): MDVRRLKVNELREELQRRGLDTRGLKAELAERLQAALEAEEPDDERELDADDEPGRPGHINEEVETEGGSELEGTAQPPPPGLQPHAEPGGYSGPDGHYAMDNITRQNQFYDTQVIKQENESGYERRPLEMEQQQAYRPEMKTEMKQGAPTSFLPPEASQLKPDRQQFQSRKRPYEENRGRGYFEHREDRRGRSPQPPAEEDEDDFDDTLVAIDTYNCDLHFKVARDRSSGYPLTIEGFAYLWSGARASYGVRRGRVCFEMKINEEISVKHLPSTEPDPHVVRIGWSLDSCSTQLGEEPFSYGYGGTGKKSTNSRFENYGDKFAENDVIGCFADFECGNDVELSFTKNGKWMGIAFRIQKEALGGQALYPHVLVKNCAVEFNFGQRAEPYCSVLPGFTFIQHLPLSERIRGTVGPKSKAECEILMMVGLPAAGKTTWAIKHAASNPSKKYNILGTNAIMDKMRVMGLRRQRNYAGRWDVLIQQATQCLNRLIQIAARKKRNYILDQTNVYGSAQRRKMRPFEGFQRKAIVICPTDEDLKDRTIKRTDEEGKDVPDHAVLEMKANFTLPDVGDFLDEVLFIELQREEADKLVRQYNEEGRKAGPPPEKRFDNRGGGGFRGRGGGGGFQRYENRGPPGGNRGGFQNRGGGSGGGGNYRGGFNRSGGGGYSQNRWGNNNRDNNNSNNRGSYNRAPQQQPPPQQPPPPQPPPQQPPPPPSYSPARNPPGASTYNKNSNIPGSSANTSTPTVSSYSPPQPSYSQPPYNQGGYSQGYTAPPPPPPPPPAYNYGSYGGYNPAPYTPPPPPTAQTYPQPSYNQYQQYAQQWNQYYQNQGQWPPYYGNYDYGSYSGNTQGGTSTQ
Chain of UniProt P50053 (P50053 whole entry, looked up): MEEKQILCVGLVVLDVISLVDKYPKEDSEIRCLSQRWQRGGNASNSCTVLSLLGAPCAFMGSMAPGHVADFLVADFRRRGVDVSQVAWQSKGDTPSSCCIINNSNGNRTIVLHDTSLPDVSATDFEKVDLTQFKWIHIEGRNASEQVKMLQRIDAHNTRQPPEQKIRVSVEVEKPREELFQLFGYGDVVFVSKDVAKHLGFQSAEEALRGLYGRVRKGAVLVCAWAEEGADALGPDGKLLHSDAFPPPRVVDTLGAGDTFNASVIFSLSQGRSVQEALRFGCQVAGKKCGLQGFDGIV
Chain of UniProt Q9H1B7 (Q9H1B7 whole entry, looked up): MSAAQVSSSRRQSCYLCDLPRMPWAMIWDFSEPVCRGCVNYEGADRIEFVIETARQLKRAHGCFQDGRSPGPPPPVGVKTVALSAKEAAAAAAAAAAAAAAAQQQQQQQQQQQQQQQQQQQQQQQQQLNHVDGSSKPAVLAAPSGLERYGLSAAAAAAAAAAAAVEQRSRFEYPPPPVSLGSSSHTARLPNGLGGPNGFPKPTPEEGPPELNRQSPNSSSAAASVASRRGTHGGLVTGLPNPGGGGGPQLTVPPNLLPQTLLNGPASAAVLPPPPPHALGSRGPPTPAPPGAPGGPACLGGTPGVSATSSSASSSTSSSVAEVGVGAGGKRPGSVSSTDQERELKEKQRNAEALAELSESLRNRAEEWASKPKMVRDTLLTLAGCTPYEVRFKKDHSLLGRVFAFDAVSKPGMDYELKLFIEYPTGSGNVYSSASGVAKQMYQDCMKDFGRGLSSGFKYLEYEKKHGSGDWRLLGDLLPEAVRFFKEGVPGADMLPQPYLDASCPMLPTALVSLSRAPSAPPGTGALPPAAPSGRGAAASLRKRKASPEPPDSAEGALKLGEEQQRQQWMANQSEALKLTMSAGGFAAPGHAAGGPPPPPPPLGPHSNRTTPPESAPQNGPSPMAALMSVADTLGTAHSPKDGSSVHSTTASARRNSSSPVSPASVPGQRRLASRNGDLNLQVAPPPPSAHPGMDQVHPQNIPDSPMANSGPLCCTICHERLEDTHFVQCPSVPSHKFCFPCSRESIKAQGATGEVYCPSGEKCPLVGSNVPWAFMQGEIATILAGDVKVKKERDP
Chain of UniProt Q9H0C8 (Q9H0C8 whole entry, looked up): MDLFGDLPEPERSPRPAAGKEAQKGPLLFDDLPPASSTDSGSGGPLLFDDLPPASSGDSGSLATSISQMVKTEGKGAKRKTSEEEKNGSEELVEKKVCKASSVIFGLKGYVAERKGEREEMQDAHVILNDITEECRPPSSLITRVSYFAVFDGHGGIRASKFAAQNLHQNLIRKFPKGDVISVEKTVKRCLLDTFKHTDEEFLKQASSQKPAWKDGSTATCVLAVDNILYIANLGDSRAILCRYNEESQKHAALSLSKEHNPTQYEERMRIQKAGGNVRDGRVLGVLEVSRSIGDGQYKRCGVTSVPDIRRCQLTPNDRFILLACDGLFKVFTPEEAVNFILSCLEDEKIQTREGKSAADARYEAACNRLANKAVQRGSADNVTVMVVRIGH
Chain of UniProt Q9Y5Q9 (Q9Y5Q9 whole entry, looked up): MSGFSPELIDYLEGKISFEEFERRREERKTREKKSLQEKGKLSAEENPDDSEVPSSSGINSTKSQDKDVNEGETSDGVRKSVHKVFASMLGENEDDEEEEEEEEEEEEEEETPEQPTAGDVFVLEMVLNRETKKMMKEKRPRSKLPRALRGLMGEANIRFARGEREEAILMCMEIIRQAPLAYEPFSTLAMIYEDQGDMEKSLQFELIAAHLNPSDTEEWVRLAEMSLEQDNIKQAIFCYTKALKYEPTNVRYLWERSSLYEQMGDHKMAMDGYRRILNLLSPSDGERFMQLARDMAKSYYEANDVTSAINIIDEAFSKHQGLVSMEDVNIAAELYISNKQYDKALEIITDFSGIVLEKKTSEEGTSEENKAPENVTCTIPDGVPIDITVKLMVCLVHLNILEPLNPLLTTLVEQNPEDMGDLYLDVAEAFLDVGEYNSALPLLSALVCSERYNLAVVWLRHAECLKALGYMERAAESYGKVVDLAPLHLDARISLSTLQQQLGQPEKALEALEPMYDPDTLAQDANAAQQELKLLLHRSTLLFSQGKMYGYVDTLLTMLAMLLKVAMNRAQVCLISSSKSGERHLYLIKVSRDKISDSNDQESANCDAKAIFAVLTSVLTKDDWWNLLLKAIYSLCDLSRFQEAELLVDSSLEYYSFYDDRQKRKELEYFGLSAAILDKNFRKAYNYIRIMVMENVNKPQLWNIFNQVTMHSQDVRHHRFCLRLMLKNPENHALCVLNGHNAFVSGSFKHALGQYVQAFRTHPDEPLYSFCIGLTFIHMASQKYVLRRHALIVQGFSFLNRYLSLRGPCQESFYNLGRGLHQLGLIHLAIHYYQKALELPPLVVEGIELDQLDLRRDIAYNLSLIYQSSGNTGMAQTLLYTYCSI

log2 fold change, inactive:
HMGB1 (UniProt P09429) 0.03, IGF2BP2 (UniProt Q9Y6M1) -0.055, GNB1 (UniProt P62873) -0.078, IRAK1 (UniProt P51617) 0.051, GRK6 isoform 2 (UniProt P43250) 0.023, ICAM2 (UniProt P13598) 0.013, IMMT (UniProt C9J406) 0.045, GUSB (UniProt P08236) 0.007, HSPA14 (UniProt Q0VDF9) -0.018, HNRNPH2 (UniProt P55795) 0.049, HDAC6 (UniProt Q9UBN7) -0.06, HSP90AA4P (UniProt Q58FG1) 0.029, KHK isoform 2 (UniProt P50053) -0.075, GTF3C3 (UniProt Q9Y5Q9) 0.008, H4C1 (UniProt P62805) -0.063, HSPB1 (UniProt P04792) -0.032, GNL3 (UniProt Q9BVP2) -0.005, KDM5C (UniProt P41229) -0.032, GOLGA1 (UniProt Q92805) -0.026, KATNBL1 (UniProt Q9H079) 0.068, HNRNPM (UniProt P52272) -0.109, HEATR3 (UniProt Q7Z4Q2) -0.042, HNRNPUL1 (UniProt Q9BUJ2) -0.012, HDGFL2 isoform 2 (UniProt Q7Z4V5) 0.014, HNRNPLL (UniProt Q8WVV9) -0.019, HDAC3 (UniProt O15379) 0.04, IMPDH1 isoform 6 (UniProt P20839) -0.033, HDHD5 (UniProt Q9BXW7) 0.023, KDM6A (UniProt O15550) 0.041, ILKAP (UniProt Q9H0C8) 0.025, IRF2BPL (UniProt Q9H1B7) -0.043, GSTP1 (UniProt P09211) -0.035, GLUL (UniProt P15104) 0.054, GSE1 (UniProt Q14687) -0.064, GSTCD (UniProt Q8NEC7) -0.003, HMGN4 (UniProt O00479) 0.192

Compound: Cc1ncc(-c2ccnc(Nc3ccc(S(C)(=O)=O)cc3)n2)n1C(C)C
Assay: as above
How it was run: as §1

log2 fold change, inactive:
HMGB1 (UniProt P09429) 0.064, IGF2BP2 (UniProt Q9Y6M1) -0.008, GNB1 (UniProt P62873) 0.098, IRAK1 (UniProt P51617) 0.112, GRK6 isoform 2 (UniProt P43250) 0.005, ICAM2 (UniProt P13598) 0.012, IMMT (UniProt C9J406) 0.012, GUSB (UniProt P08236) -0.026, HSPA14 (UniProt Q0VDF9) 0.009, HNRNPH2 (UniProt P55795) 0.071, HDAC6 (UniProt Q9UBN7) -0.034, HSP90AA4P (UniProt Q58FG1) -0.062, KHK isoform 2 (UniProt P50053) -0.02, GTF3C3 (UniProt Q9Y5Q9) -0.026, H4C1 (UniProt P62805) -0.033, HSPB1 (UniProt P04792) 0.012, GNL3 (UniProt Q9BVP2) 0.029, KDM5C (UniProt P41229) 0.022, GOLGA1 (UniProt Q92805) -0.015, KATNBL1 (UniProt Q9H079) -0.159, HNRNPM (UniProt P52272) -0.05, HEATR3 (UniProt Q7Z4Q2) -0.031, HNRNPUL1 (UniProt Q9BUJ2) 0.006, HDGFL2 isoform 2 (UniProt Q7Z4V5) -0.021, HNRNPLL (UniProt Q8WVV9) 0.008, HDAC3 (UniProt O15379) -0.026, IMPDH1 isoform 6 (UniProt P20839) 0.015, HDHD5 (UniProt Q9BXW7) -0.052, KDM6A (UniProt O15550) -0.009, ILKAP (UniProt Q9H0C8) -0.094, IRF2BPL (UniProt Q9H1B7) 0.054, GSTP1 (UniProt P09211) -0.003, GLUL (UniProt P15104) -0.026, GSE1 (UniProt Q14687) 0.036, GSTCD (UniProt Q8NEC7) -0.005, HMGN4 (UniProt O00479) 0.009

From the supplement of paper PMC10849652
